Data reported in PubChem BioAssay AID602474 (National Center for Advancing Translational Sciences (NCATS), 2012).
Inconclusive results are not listed. Entries that show only a call come without a potency. Activity calls are given as the source filed them. The call rests on the fitted dose curve; in most records, active means well fitted inhibition curve with a large enough effect; inconclusive means small, poorly fitted or top-dose-only effect; inactive means no such curve, though single readings can be large or run the other way.

These molecules were tested against Luciferin 4-monooxygenase (Photinus pyralis) (UniProt P08659) (assay: FLuc inhibitory activity for the follow-up compounds in a biochemical assay with a commercial detection reagent - BriteliteTM Plus (PerkinElmer)). Conditions: purified FLuc, Britelite Plus luminescence; series mostly up to 38.3 µM.
Luciferin 4-monooxygenase (Photinus pyralis), sequence (P08659 whole entry, looked up): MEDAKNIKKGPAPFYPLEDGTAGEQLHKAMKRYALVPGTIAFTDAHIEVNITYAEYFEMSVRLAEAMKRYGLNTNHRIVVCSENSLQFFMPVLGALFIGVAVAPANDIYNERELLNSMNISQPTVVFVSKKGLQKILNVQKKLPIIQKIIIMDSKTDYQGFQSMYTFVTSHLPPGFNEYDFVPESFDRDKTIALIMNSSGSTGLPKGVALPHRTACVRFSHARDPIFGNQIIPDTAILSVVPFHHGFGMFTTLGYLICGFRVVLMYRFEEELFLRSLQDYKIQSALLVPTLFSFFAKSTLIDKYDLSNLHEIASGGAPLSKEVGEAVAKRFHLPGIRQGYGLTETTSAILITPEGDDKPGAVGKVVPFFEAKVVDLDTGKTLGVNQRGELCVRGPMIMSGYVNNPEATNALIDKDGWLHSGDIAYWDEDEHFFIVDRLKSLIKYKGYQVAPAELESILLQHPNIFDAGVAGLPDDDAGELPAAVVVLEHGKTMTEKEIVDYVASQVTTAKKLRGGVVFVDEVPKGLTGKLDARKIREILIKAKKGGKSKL
Text: NCGC Assay Overview: Firefly (Photinus pyralis) luciferase is one of the most commonly used transcriptional reporters. It is considered one of the more dynamically responsive reporters - that is, responsive to changes in reporter transcription - as it requires no post-translational modifications and is enzymatically active directly after protein synthesis (Wood, 1998). With no endogenous expression in mammalian cells and without the requirement of external excitation, it offers very little background signal, thus generally providing excellent signal to background for most assays. Previous profiling work to determine the prevalence of compounds that affect FLuc enzymatic activity (PubChem AID 411) identified that ~3% of the MLSMR library (then at ~72K) inhibited FLuc (Auld et al., 2008). […] Of the compounds identified in this profile that inhibited FLuc, 151 compounds were selected for further analysis, in an effort to better understand their mode of inhibiting FLuc. The assay described here was to determine the activity of the compounds in a FLuc assay that used a commercial formulation of detection reagent (BriteliteTM Plus; PerkinElmer).
NCGC Assay Protocol Summary: Reagents: Britelite Plus detection reagent; 50mM Tris acetate, pH 7.5; 10nM P. pyralis luciferase (Sigma #L9506) Control compounds used were two known firefly luciferase inhibitors (3-(5-(3-chlorophenyl)-1,2,4-oxadiazol-3-yl)benzoic acid and 5-(2-fluorophenyl)-3-phenyl-1,2,4-oxadiazole), and DMSO. Assay Summary: Three microliters of buffer containing firefly luciferase (final concentrations: 50mM Tris acetate, 10nM P. pyralis luciferase) are dispensed into each well of a Greiner white, solid-bottom 1536-well format plate using a flying reagent dispenser (FRD). These assay plates were then treated with 23nL of compound or DMSO using a Kalypsys pin tool, which allows for delivery of a 12-point intraplate titration of each compound to the assay plate (quantitative HTS), with final compound concentrations ranging from approximately ~38uM to 0.2nM. Three microliters of 2X Britelite Plus detection reagent was then delivered by FRD to each well. Luciferase activity was then measured using a ViewLux CCD imager (PerkinElmer), with an average exposure time of 2-30 seconds (2X binning, medium/high gain).

SMILES | Potency
COc1ccc(CC(=O)Nc2cccc(C(=O)Nc3ccccc3C(=O)O)c2)cc1OC | inactive
O=C(O)c1cccc(NC(=O)c2ccc(COc3ccc(Cl)cc3)cc2)c1 | inactive
CC(C)C(=O)Nc1cccc(C(=O)Nc2ccccc2C(=O)O)c1 | 17900 nM (active)
COc1ccc2nc(NC(=O)C3CCN(S(=O)(=O)c4cccnc4)CC3)sc2c1 | inactive
O=C(Nc1ccc(Cl)cc1-c1nc2ccccc2s1)c1ccco1 | inactive
Cc1ccc(C(=O)Nc2cccc(C(=O)O)c2)cc1 | 2000 nM (active)
Cc1ccc(C(=O)Nc2cccc(C(=O)O)c2)cc1S(=O)(=O)N1CCCC1 | 2250 nM (active)
O=C(O)c1cccc(NC(=O)c2cccc(S(=O)(=O)N3CCc4ccccc4C3)c2)c1 | inactive
CN(C)S(=O)(=O)c1ccc(C(=O)Nc2ccccc2C(=O)O)cc1 | inactive
COc1cc(OC)cc(C(=O)Nc2ccccc2-c2nc3ccccc3s2)c1 | inactive
Cc1ccc(S(=O)(=O)N2CCOCC2)cc1C(=O)Nc1ccccc1C(=O)O | inactive
Cc1c(C)c2ccc(OCC(=O)Nc3ccccn3)c(C)c2oc1=O | 40 nM (active)
O=C(O)c1cccc(NC(=O)c2ccc(S(=O)(=O)c3ccccc3)cc2)c1 | inactive
Cc1ccc(C(=O)O/N=C(\N)c2ccccn2)c(Cl)c1 | 25.2 nM (active)
Cc1ccc(C(=O)Nc2cccc(C(=O)O)c2)cc1S(=O)(=O)N1CCCCC1 | 2830 nM (active)
COc1ccc(-c2nc3ccccc3s2)cc1O | 711 nM (active)
CCn1c(C)nc2cc(-c3nc4n(n3)Cc3ccccc3-4)ccc21 | 71.1 nM (active)
CCc1noc(C)c1C(=O)Nc1nc2ccc(OC)cc2s1 | 50.4 nM (active)
CCOC(=O)N1CCN(CC(=O)Nc2nc3ccc(OC)cc3s2)CC1 | inactive
CC(=O)Nc1cccc(C(=O)Nc2ccccc2C(=O)O)c1 | inactive

SMILES | Potency
O=C(O)c1ccccc1NC(=O)c1ccccc1Nc1ccccc1 | inactive
CCOc1ccc(C(=O)Nc2ccccc2C(=O)O)cc1 | 3560 nM (active)
Nc1ccc(C(=O)Nc2ccccc2C(=O)O)cc1 | 11300 nM (active)
COc1ccc(NS(=O)(=O)c2cccc(C(=O)Nc3ccccc3C(=O)O)c2)cc1 | inactive
COc1ccc2nc(NC(=O)c3nc(S(=O)(=O)Cc4ccc(C)cc4)ncc3Cl)sc2c1 | inactive
COc1c(C)cccc1C(=O)Nc1ccc(-c2nc3ccccc3s2)c(Cl)c1 | 7110 nM (active)
CC(C)c1ccc(C(=O)Nc2ccc(-c3nc4ccccc4s3)c(Cl)c2)cc1 | inactive
O=C(Nc1ccccc1-c1nc2ccccc2s1)c1cccnc1 | inactive
Cc1ccc(NS(=O)(=O)c2ccc(Cl)c(C(=O)Nc3cccc(C(=O)O)c3)c2)cc1 | inactive
COc1ccccc1C(=O)Nc1ccc(C(=O)O)cc1 | inactive
COc1ccc(C(=O)Nc2ccccc2C(=O)Nc2ccc(C(=O)O)cc2)cc1 | 14200 nM (active)
Cc1ccc(S(=O)(=O)N2CCN(C(=O)c3ccccc3-c3nc4ccccc4s3)CC2)c(C)c1 | inactive
Cc1ccc(C(=O)O/N=C(\N)c2ccccn2)cc1 | 28.3 nM (active)
Cc1cccc(C(=O)Nc2ccc(-c3nc4ccccc4s3)cc2Cl)c1 | inactive
CC(C)(C)C(=O)Nc1ccc(-c2nc3ccccc3s2)cc1 | 17.9 nM (active)
Cc1ccc2sc(-c3ccc(NC(=O)c4cc(-n5cnnc5)ccc4Cl)cc3)nc2c1 | inactive
Nc1ccc2nc(-c3ccc(O)cc3)sc2c1 | 1130 nM (active)
COc1ccc2nc(NC(=O)c3ccc(NS(=O)(=O)c4cccs4)cc3)sc2c1 | inactive
O=C(Nc1cccc(-c2nc3ccccc3s2)c1)c1cc(-n2cnnc2)ccc1Cl | inactive
Nc1ccccc1C(=O)Nc1cccc(C(=O)O)c1 | 12600 nM (active)
